# The supplement of paper PMC9135407
# Where “and” joins values, the source holds several entries; their conditions need not be identical. Equal values may be shown once. Where a name gives a salt, the structure may show the parent alone. About 620 (11%) of roughly 5,800 compounds showed activity. This is one part of a sample in which actives are shown more often than they occur. Unmarked numbers belong to inactive results.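 The calls were made as follows: active = score above a cut-off or among the top three wells of a plate; in these data no inactive exceeds 0.85.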
# Tested on: primary human hepatic stellate cells (donor 1)
# Assay: scaled lipid accumulation score (0 = DMSO-like, 1 = nortriptyline-like); higher = stronger HSC inactivation (lipid re-accumulation), active = hit call of the paper
# Details: 48 h
# [1] = library stock concentration: 1 mM
# [2] = library stock concentration: 10 mM
# [3] = library stock concentration: 3.33 mM
# [4] = library stock concentration: 400 uM
# [5] = library stock concentration: 2 mM
# [6] = library stock concentration: 80 uM
compound,measurement,setting,value
CCCCCC(O)C=CC1C(O)CC(O)C1CCCCCCC(=O)O (stereo not drawn) [Prostaglandin  F1a],scaled lipid accumulation score,[1],≤ -0.021
COc1cc(/C=C(\C#N)C(=O)Nc2nnc(C(F)(F)F)s2)ccc1OCc1ccc(C(F)(F)F)cc1C(F)(F)F,scaled lipid accumulation score,[2],≤ 0
O=c1cc(-c2ccc(O)cc2)oc2c([C@@H]3O[C@H](CO)[C@@H](O)[C@H](O)[C@H]3O)c(O)cc(O)c12 [Vitexin],scaled lipid accumulation score,,≤ 0
CN(C)c1ccc2nc3ccc(=[N+](C)C)cc-3sc2c1 [Methylene blue],scaled lipid accumulation score,library stock concentration: 5.9 mM,0.252
CCCCCCCC/C=C\CCCCCCCC(=O)c1nc2ncccc2o1 [Oleoyl Oxazolopyridine],scaled lipid accumulation score,[1],0.017
CC(C)=CCC1=C(O)C(=O)c2ccccc2C1=O [Lapachol],scaled lipid accumulation score,[2],≤ 0
O=C1c2ccccc2C(=O)c2c1ccc(O)c2O [Alizarin],scaled lipid accumulation score,[3],≤ 0
same,scaled lipid accumulation score,[2],≤ 0
CC1(C)C(=O)N=C2C1=C(O)C(=O)c1ccccc12,scaled lipid accumulation score,[2],0.923 (active)
COc1ccc(/C=C2\COc3ccc(C)cc3C2=O)cc1O,scaled lipid accumulation score,[2],0.275
CC1(C)C=C(CN2C/C(=C\c3ccc(F)cc3)C(=O)/C(=C/c3ccc(F)cc3)C2)C(C)(C)N1O,scaled lipid accumulation score,[3],0.264
same,scaled lipid accumulation score,[2],0.694
Cc1ccc(/C=C2\CNC/C(=C\c3ccc(C)cc3)C2=O)cc1.Cl,scaled lipid accumulation score,[2],1.43 (active)
CN(C)CCSSCCNC(=O)C1CCN(C(=O)CSc2ccc(Cl)cc2)CC1,scaled lipid accumulation score,[3],≤ -0.009
same,scaled lipid accumulation score,[2],≤ 0
CCCCC[C@H](O)/C=C/[C@@H]1[C@@H](C/C=C\CCCC(=O)NCCO)[C@@H](O)C[C@@H]1O [11.beta.-Prostaglandin F2.alpha. Ethanolamide],scaled lipid accumulation score,[1],≤ 0
CCCCC/C=C\C/C=C\C/C=C\C=C\[C@@H](O)CCCC(=O)O,scaled lipid accumulation score,library stock concentration: 100 uM,≤ -0.021
CN(C)CCOc1cc(-c2cn[nH]c2)ccc1NC(=O)C1COc2ccccc2O1 (stereo not drawn) [listing 1 of 2 here],scaled lipid accumulation score,[4],≤ -0.005
same,scaled lipid accumulation score,[5],0.383
CN(C)CCOc1cc(-c2cn[nH]c2)ccc1NC(=O)C1COc2ccccc2O1 (stereo not drawn) [listing 2 of 2 here],scaled lipid accumulation score,[2],1.08 (active)
O=C(Nc1ccc(-c2cn[nH]c2)cc1)C1COc2ccccc2O1 (stereo not drawn) [Rho Kinase Inhibitor V],scaled lipid accumulation score,[3],≤ 0
CCCCCCCCCCCCCCCCCC=CC(=O)O [.DELTA.2-cis Eicosenoic Acid],scaled lipid accumulation score,[1],0.011
CCCCC/C=C\C/C=C\CC/C=C\CCCC(=O)OCC [Pinolenic Acid ethyl ester],scaled lipid accumulation score,[1],≤ 0
CC[C@]1(O)C[C@H]2CN(CCc3c([nH]c4ccccc34)[C@@](C(=O)OC)(c3cc4c(cc3OC)N(C)[C@H]3[C@@](O)(C(N)=O)[C@H](O)[C@]5(CC)C=CCN6CC[C@]43[C@@H]65)C2)C1.O=S(=O)(O)O,scaled lipid accumulation score,library stock concentration: 9.7 mM,1.52 (active)
CCCCC[C@H](O)/C=C/[C@@H]1[C@H]2C/C(=C/CCCC(=O)O)C[C@H]2C[C@H]1O [Carbacyclin],scaled lipid accumulation score,[1],≤ -0.021
N=C(N)c1ccc(N2CCN(C3CCN(CC(=O)O)CC3)CC2)cc1,scaled lipid accumulation score,[2],≤ -0.006
CCCCCCCCCCCCC/C=C/[C@@H](O)[C@H](CO)NC(=O)CCCCC [C-6 Ceramide],scaled lipid accumulation score,[1],≤ 0
CCCCC/C=C\C/C=C\C/C=C\C/C=C\CCCCN1C(=O)C=CC1=O [N-Arachidonyl Maleimide],scaled lipid accumulation score,[1],≤ 0
CCCCC[C@H](O)CC(=O)CCc1ccc(O)c(OC)c1 [6-Gingerol],scaled lipid accumulation score,library stock concentration: 17 mM,≤ -0.014
Cc1c(-c2cnccn2)ssc1=S [Oltipraz],scaled lipid accumulation score,library stock concentration: 8.8 mM,0.01
N[C@H](CO)C(=O)O [D-Serine],scaled lipid accumulation score,[2],≤ 0
CN1CCC(=C2c3ccccc3Sc3ccccc32)CC1 [Pimethixene maleate],scaled lipid accumulation score,,0.65
same,scaled lipid accumulation score,[2],0.656
Cl[H].CN1CC\C(=C(/c2c(cccc2)C=C3)\c(cccc4)c34)\CC1 [Cyproheptadine hydrochloride],scaled lipid accumulation score,[2],1.04 (active)
Cl.C(=C(\CCN(C)C1)/C1)(/c2c(cccc2)C=C3)\c4c3cccc4 [Cyproheptadine hydrochloride],scaled lipid accumulation score,,0.968 (active)
CN1CCC(=C2c3ccccc3C=Cc3ccccc32)CC1,scaled lipid accumulation score,[2],1.32 (active)
CN1CCC(=C2c3ccccc3C=Cc3ccccc32)CC1 [Cyproheptadine hydrochloride],scaled lipid accumulation score,library stock concentration: 6.2 mM,0.686
CN1CCC(=C2c3ccccc3C=Cc3ccccc32)CC1 [Cyproheptadine],scaled lipid accumulation score,library stock concentration: 7 mM,0.351
CN1CCC(=C2c3ccccc3CCc3cccnc32)CC1,scaled lipid accumulation score,[2],0.464
CN1CCC(=C2c3ccccc3C=Cc3ccccc32)CC1 [Cyproheptadine HCl],scaled lipid accumulation score,[3],0.629
same,scaled lipid accumulation score,[2],0.63
C(=C(/CC1)\CCN1C)(/c2c3cccc2)\c4c(cccc4)C=C3.Cl [Cyproheptadine hydrochloride],scaled lipid accumulation score,[2],0.933 (active)
CN1CCC(=C2c3ccccc3CCc3cccnc32)CC1 [Azatadine dimaleate],scaled lipid accumulation score,[3],0.004
same,scaled lipid accumulation score,[2],0.221
C#C[C@]1(OC(C)=O)CC[C@H]2[C@@H]3CCC4=CC(=NO)CC[C@@H]4[C@H]3CC[C@@]21CC (mixture of isomers) [Norgestimate],scaled lipid accumulation score,library stock concentration: 5.4 mM,≤ 0
CC1COCCN1c1cc(C2(S(C)(=O)=O)CC2)nc(-c2cccc3[nH]ccc23)n1 (stereo not drawn),scaled lipid accumulation score,[3],≤ 0
same,scaled lipid accumulation score,[2],≤ -0.001
CCCCC(F)(F)[C@@]1(O)CC[C@H]2[C@@H](CC(=O)[C@@H]2CCCCCCC(=O)O)O1 [Lubiprostone],scaled lipid accumulation score,[3],≤ 0
same,scaled lipid accumulation score,[2],≤ 0
CCCCC/C=C\C/C=C\CCCCCCCC(=O)OCC(O)CO (stereo not drawn) [1-Linoleoyl Glycerol],scaled lipid accumulation score,[1],≤ 0
C=C1C[C@H](O)[C@H](C/C=C\CCCC(=O)O)[C@H]1/C=C/[C@@H](O)CCCCC [11-deoxy-11-methylene Prostaglandin D2],scaled lipid accumulation score,[1],≤ 0
CCC(C)C(COC(Cc1ccccc1)C(=O)NC(CCS(C)(=O)=O)C(=O)OC(C)C)NCC(N)CS (stereo not drawn),scaled lipid accumulation score,library stock concentration: 7.9 mM,0.195
CC(C)(C)CC(C)(C)c1cc(Cc2cc(C(C)(C)CC(C)(C)C)cc(-n3nc4ccccc4n3)c2O)c(O)c(-n2nc3ccccc3n2)c1,scaled lipid accumulation score,[2],≤ 0
CCCCC[C@@H](O)[C@H]1C(=O)O[C@H](C)[C@@H](O)/C=C/C=C/C=C/C=C/C=C(\C)[C@@H](O)C[C@H](O)C[C@H](O)C[C@H](O)C[C@H](O)C[C@H](O)C[C@@H]1O [Filipin III],scaled lipid accumulation score,[1],0.021
CCCCC[C@@H](O)[C@H]1C(=O)O[C@H](C)[C@@H](O)/C=C/C=C/C=C/C=C/C=C(\C)[C@@H](O)C[C@H](O)C[C@H](O)C[C@H](O)C[C@H](O)C[C@H](O)C[C@@H]1O [Filipin],scaled lipid accumulation score,library stock concentration: 3.1 mM,0.029
COc1ccc2c(c1)c(CC(=O)SC[C@H](NC(C)=O)C(=O)OCCCCO[N+](=O)[O-])c(C)n2C(=O)c1ccc(Cl)cc1 [NO-Indomethacin],scaled lipid accumulation score,[1],≤ 0
C[C@@H]1C[C@H]2[C@@H]3CCC4=CC(=O)C=C[C@]4(C)[C@@]3(Cl)[C@@H](O)C[C@]2(C)[C@@]1(OC(=O)c1ccco1)C(=O)CCl [Mometasone furoate],scaled lipid accumulation score,,0.136
same,scaled lipid accumulation score,[3],0.086
same,scaled lipid accumulation score,[2],0.519
CCN1CCC(n2cc(CNc3cc(Cl)c4ncc(C#N)c(Nc5ccc(F)c(Cl)c5)c4c3)nn2)CC1 [listing 1 of 2 here],scaled lipid accumulation score,[2],1.15 (active)
COc1cc(Nc2c(C#N)cnc3cc(OCCCN4CCN(C)CC4)c(OC)cc23)c(Cl)cc1Cl [Bosutinib (SKI-606) (10 mM)],scaled lipid accumulation score,[2],0.388
COc1cc(Nc2c(C#N)cnc3cc(OCCCN4CCN(C)CC4)c(OC)cc23)c(Cl)cc1Cl [Bosutinib (SKI-606) (0.4 mM)],scaled lipid accumulation score,[4],≤ -0.005
CCN1CCC(n2cc(CNc3cc(Cl)c4ncc(C#N)c(Nc5ccc(F)c(Cl)c5)c4c3)nn2)CC1 [listing 2 of 2 here],scaled lipid accumulation score,[6],≤ -0.009
same,scaled lipid accumulation score,[4],≤ -0.009
same,scaled lipid accumulation score,[5],≤ -0.009
COc1cc(Nc2c(C#N)cnc3cc(OCCCN4CCN(C)CC4)c(OC)cc23)c(Cl)cc1Cl [Bosutinib],scaled lipid accumulation score,[6],≤ -0.016
same,scaled lipid accumulation score,[4],≤ -0.016
same,scaled lipid accumulation score,[5],≤ -0.016
same,scaled lipid accumulation score,[2],≤ -0.016
COc1cc(Nc2c(C#N)cnc3cc(OCCCN4CCN(C)CC4)c(OC)cc23)c(Cl)cc1Cl [Bosutinib (SKI-606)],scaled lipid accumulation score,[3],0.374
same,scaled lipid accumulation score,[2],0.395
COc1cc(Nc2c(C#N)cnc3cc(OCCCN4CCN(C)CC4)c(OC)cc23)c(Cl)cc1Cl [Bosutinib (SKI-606) (2 mM)],scaled lipid accumulation score,[5],0.096
CC(C)c1ccccc1S(=O)(=O)c1cc(N)c2ncccc2c1[N+](=O)[O-],scaled lipid accumulation score,[2],0.26
CC(C(=O)O)c1ccc(C(=O)c2cccs2)cc1 (stereo not drawn) [Suprofen],scaled lipid accumulation score,,≤ 0
same,scaled lipid accumulation score,[3],≤ 0
same,scaled lipid accumulation score,library stock concentration: 7.7 mM,≤ 0
same,scaled lipid accumulation score,[2],0.024 and ≤ 0
O=C(O)COc1ccc(C(=O)c2cccs2)c(Cl)c1Cl [Tienilic Acid],scaled lipid accumulation score,[1],≤ 0
CC(C)c1ccc(C(=O)c2cccs2)c(SCCCCCCCCN(C)C)n1.O=C(O)C(=O)O,scaled lipid accumulation score,[2],1.24 (active)
CC12CCC(CC1=O)C2(C)C (stereo not drawn) [Camphor (1r)],scaled lipid accumulation score,library stock concentration: 13.1 mM,≤ -0.001
CO[C@H]1O[C@@H]2O[C@@]3(C)CC[C@H]4[C@H](C)CC[C@@H]([C@H]1C)[C@@]24OO3,scaled lipid accumulation score,[2],≤ 0
CO[C@H]1O[C@@H]2O[C@@]3(C)CC[C@H]4[C@H](C)CC[C@@H]([C@H]1C)[C@@]24OO3 [Artemether],scaled lipid accumulation score,[3],≤ 0
same,scaled lipid accumulation score,[2],≤ 0 and 0.024
